The nature of assay [1]: E. coli DRC41 culture turbidity changes, primary screen, E. coli filamentation inducer project, strain DRC41, OD650, 48 h (AID 1152).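 Further: E. coli MC1000 strain DRC41 lacking acrAB efflux pump and sulA.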 The conditions noted are these: E. coli DRC41 (acrAB sulA), higher = more signal, called active from +8 up or from −8 down.
Assay [2] can be described thus: small-molecule binders of probe aLefty1, primary screen, biochemical, small-molecule microarray, 635/667 nm fluorescence (AID 1153).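 Further: score merges spot fluorescence with signal-to-noise ratio from the scanned slide images.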 The settings on record: higher = more signal.
The nature of assay [3]: PSAC antagonists in infected red cells, primary screen, cell-based, P. falciparum Indochina, OD700, 1 h (AID 1154). The conditions noted are these: P. falciparum Indochina infected RBC osmotic lysis, higher = more signal, called active from +8 up or from −8 down.
The nature of assay [4]: PSAC antagonists in infected red cells, primary screen, cell-based, P. falciparum Indochina, OD700, 2 h (AID 1155).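 Further: lysis reports solute entry through the parasite surface anion channel PSAC; channel blockers reduce lysis of infected cells.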 The conditions noted are these: P. falciparum Indochina infected erythrocytes, osmotic lysis OD700; higher = more signal, called active from +8 up or from −8 down.
The nature of assay [5]: osmotic lysis modulators in infected erythrocytes, primary screen, PSAC antagonist project, cell-based, P. falciparum Indochina, OD700, 3 h (AID 1156). The settings on record: higher = more signal, called active from +8 up or from −8 down.
Assay [6] in a line: PSAC antagonists in infected red cells, primary screen, cell-based, P. falciparum Indochina, OD700, 18 h (AID 1157). The settings on record: P. falciparum Indochina infected erythrocytes, osmotic lysis OD700, 18 h; higher = more signal, called active from +8 up or from −8 down.
Assay [7] can be described thus: modulators of S6 phosphorylation in cells, primary screen, cell-based, A549, cytoblot, luminescence, serum-stimulated (AID 1158).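 Further: serum-stimulated A549 lung adenocarcinoma cells; signal is phosphorylated S6 detected by cytoblot immunostaining with HRP secondary.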 The settings on record: A549 phospho-S6 cytoblot, 5 h, higher = more signal.
The target of assay [8] is NADPH oxidase 2 (Homo sapiens) (UniProt P04839). Nature of the assay: NOX2-dependent H2O2 signal modulators, primary screen, NOX inhibitor project, cell-based, HEK293-NOX2, PMA-stimulated, Amplex Red fluorescence (AID 1159). Further: test concentration not given here. The conditions noted are these: 45 min, higher = more signal, called active from +8 up or from −8 down.
Assay [9] addresses NADPH oxidase 4 (Homo sapiens) (UniProt Q9NPH5). In words: NOX4-dependent H2O2 signal modulators, primary screen, NOX inhibitor project, cell-based, HEK293-NOX4, tetracycline-induced, Amplex Red fluorescence (AID 1160). The settings on record: 45 min, higher = more signal, called active from +8 up or from −8 down.
Assay [10] concerns the target NADPH oxidase 5 (Homo sapiens) (UniProt Q96PH1). In words: NOX5-dependent H2O2 signal modulators, primary screen, NOX inhibitor project, cell-based, HEK293-NOX5, Amplex Red fluorescence (AID 1161). The settings on record: HEK293-NOX5, ionomycin, 45 min, higher = more signal.
Assay [11] can be described thus: A549 cell viability effects, profiling panel, calcein-AM fluorescence, 48 h, basal (AID 1162). Further: test concentration not given here. The conditions noted are these: higher = more signal.
Assay [12] is described as follows: adipocyte viability effects, profiling panel, cell-based, 3T3-L1 adipocytes, calcein-AM fluorescence, 48 h, basal (AID 1163). Further: test concentration not given here. The conditions noted are these: 3T3-L1 adipocytes viability, higher = more signal.
The nature of assay [13]: HepG2 cell viability effects, profiling panel, calcein-AM fluorescence, 48 h, basal (AID 1164). Further: test concentration not given here. The conditions noted are these: higher = more signal.
The nature of assay [14]: MM1S cell viability effects, profiling panel, calcein-AM fluorescence, 48 h, basal (AID 1165).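 Further: viability of MM1S multiple myeloma cells under basal unstimulated conditions; test concentration not given here.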 The settings on record: higher = more signal.
Assay [15] is described as follows: basal RPMI8226 viability, no added stimulus, profiling panel, cell-based, calcein-AM fluorescence, 48 h, PK04 Diversity Set (AID 1166).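 Further: cells grown under basal conditions without added stimulus; test concentration not given here.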 The conditions noted are these: RPMI8226 myeloma viability, higher = more signal.
Assay [16] is described as follows: basal HepG2 mitochondrial membrane potential changes, profiling panel, cell-based, JC-1 fluorescence, 24 h, 100 nL compound (AID 1167). Further: test concentration not given here. The settings on record: higher = more signal.
The nature of assay [17]: basal 3T3-L1 adipocyte mitochondrial potential changes, profiling panel, cell-based, JC-1 fluorescence, 3T3-L1 adipocytes, 24 h, 100 nL compound (AID 1168). Further: test concentration not given here. The conditions noted are these: JC-1 mitochondrial fluorescence, higher = more signal, called active from +8 up or from −8 down.
Assay [18] is described as follows: basal RPMI8226 mitochondrial membrane potential changes, profiling panel, cell-based, JC-1 fluorescence, 24 h, 100 nL compound (AID 1169). Further: test concentration not given here. The conditions noted are these: RPMI8226 myeloma, JC-1 mitochondrial potential fluorescence, higher = more signal.
A short description of assay [19]: basal MM1S mitochondrial membrane potential changes, profiling panel, cell-based, JC-1 fluorescence, 24 h, 100 nL compound (AID 1170). Further: test concentration not given here. The conditions noted are these: higher = more signal.
Assay [20] in a line: A549 lung cancer cell viability effects, profiling panel, resazurin fluorescence, 24 h, PK04 Diversity Set (AID 1171). Further: test concentration not given here. The settings on record: higher = more signal, called active from +8 up or from −8 down. (In general: The colour change of resazurin is a common sign of viable cells or microbes.)

Structures are written as SMILES. Calls of active or inactive are those of the source.

NADPH oxidase 2 (Homo sapiens), sequence (P04839 whole entry, looked up): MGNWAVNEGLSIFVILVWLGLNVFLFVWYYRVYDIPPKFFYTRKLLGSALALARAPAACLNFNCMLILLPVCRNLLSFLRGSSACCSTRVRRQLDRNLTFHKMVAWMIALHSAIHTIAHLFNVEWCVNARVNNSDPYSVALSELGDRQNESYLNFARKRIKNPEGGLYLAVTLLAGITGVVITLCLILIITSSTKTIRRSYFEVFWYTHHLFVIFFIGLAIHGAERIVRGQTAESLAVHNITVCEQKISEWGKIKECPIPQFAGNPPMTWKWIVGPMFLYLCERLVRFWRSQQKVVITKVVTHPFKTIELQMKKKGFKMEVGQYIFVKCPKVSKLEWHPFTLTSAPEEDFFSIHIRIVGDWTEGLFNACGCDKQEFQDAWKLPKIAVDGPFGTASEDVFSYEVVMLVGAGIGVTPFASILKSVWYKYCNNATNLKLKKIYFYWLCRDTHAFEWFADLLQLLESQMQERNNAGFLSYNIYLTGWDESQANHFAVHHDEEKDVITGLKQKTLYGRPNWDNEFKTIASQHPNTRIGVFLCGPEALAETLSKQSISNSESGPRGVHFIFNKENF
NADPH oxidase 5 (Homo sapiens), sequence (Q96PH1 whole entry, looked up): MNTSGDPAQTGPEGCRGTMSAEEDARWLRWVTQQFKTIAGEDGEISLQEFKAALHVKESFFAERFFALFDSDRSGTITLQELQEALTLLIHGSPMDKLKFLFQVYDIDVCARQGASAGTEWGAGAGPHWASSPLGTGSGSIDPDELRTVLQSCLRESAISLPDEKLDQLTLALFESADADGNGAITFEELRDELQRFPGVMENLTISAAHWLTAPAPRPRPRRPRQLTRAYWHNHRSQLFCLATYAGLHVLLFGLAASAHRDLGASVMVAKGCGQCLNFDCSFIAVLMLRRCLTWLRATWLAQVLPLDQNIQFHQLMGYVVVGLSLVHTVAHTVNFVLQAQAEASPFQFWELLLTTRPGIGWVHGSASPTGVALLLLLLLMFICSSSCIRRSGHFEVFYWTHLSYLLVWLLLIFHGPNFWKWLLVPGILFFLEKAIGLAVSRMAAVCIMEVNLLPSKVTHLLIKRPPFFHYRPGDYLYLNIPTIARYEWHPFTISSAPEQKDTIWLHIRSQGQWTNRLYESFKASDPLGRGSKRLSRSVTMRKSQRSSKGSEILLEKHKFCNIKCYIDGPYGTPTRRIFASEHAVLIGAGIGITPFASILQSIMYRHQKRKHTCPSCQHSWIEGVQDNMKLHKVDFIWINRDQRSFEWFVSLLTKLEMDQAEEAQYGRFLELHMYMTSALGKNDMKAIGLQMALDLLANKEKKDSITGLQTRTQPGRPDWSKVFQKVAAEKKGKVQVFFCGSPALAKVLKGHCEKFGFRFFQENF
NADPH oxidase 4 (Homo sapiens), sequence (Q9NPH5 whole entry, looked up): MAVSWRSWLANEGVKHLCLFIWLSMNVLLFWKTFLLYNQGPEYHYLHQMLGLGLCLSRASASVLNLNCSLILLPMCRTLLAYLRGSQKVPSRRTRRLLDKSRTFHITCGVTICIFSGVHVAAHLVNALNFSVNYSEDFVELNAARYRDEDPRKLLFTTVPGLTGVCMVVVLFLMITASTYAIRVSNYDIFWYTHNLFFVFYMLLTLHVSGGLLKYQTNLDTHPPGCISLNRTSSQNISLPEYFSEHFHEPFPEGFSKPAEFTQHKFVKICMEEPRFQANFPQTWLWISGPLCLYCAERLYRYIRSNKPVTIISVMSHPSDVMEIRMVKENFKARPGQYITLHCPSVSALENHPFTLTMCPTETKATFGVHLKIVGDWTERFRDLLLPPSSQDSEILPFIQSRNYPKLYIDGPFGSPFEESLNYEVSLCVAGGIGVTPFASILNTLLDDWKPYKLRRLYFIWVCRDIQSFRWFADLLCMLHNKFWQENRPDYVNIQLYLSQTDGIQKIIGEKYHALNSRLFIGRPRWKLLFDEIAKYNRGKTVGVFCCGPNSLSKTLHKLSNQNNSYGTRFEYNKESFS

With `C[C@H]1Cc2c(COc3ccccc3)nc3c(c2CO1)CN(CCOc1ccccc1)CC3`, the z-score in [1] is 0.49 (inactive); in [3], 3.74 (inactive); in assay [4], 0.484 (inactive); in [5], 1.68 (inactive); in assay [6], 0.908 (inactive); in assay [7], 0.44. Besides, the z-score in [8] was 0.539 (inactive); in [9], 0.191 (inactive); in [10], -0.00428; in assay [11], 1.05; in [12], 0.175; in assay [13], 0.93. Further, the z-score in assay [14] is -0.125; in assay [15], -0.517; in assay [16] it was 2.33; in assay [17], 0.678 (inactive); in [18], -0.041; in [19], 0.184. The z-score in assay [20] was -0.0515 (inactive). In assay [2], the composite z-score was 0.2.

Take `CCN1C(=O)[C@H]2[C@H]3[C@H](O)[C@H](O)CC(=O)[C@H]3CC[C@H]2C1=O`: the z-score in assay [1] was 0.115 (inactive); in [3] it was -0.0957 (inactive); in assay [4], 0.143 (inactive); in assay [5] it was -0.669 (inactive); in [6], 0.0097 (inactive); in [7] it was -0.276. Further, the z-score in assay [8] is -0.676 (inactive); in assay [9], 0.471 (inactive); in assay [10], -0.156; in assay [11], 0.0697; in assay [12], 0.015; in assay [13] it was -0.0937. In addition, the z-score in [14] is 0.14; in assay [15] it was -1.17; in assay [16], -0.531; in [17] it was -0.386 (inactive); in [18], -0.0768; in assay [19], 0.816. Further, the z-score in [20] was 0.26 (inactive). Also, the composite z-score in assay [2] is -0.0603.

As to `O=c1n(-c2ccccc2)c(=O)n2n1CC[C@@H]1C(=NOCc3ccccc3)[C@H]3O[C@H]3[C@@H](O)[C@@H]12`, the z-score in assay [1] was -0.422 (inactive); in assay [3] it was 6.33 (inactive); in assay [4] it was 0.0311 (inactive); in assay [5], 0.349 (inactive); in assay [6] it was 0.425 (inactive); in assay [7], -0.302. In addition, the z-score in [8] is -3.43 (inactive); in assay [9], -0.13 (inactive); in assay [10] it was 0.183; in assay [11], 0.172; in assay [12], -0.915; in assay [13] it was 0.251. Further, the z-score in [14] was -0.232; in assay [15], 0.169; in assay [16], -0.406; in assay [17] it was -0.78 (inactive); in assay [18], -0.0915; in [19], -0.531. The z-score in [20] was -1.08 (inactive). For the same compound, the composite z-score in assay [2] was -0.514.

Turning to `CC(C)=NO[C@H](C)c1cn([C@H](CO)Cc2ccccc2)nn1`, the z-score is -2.06 (inactive) in assay [1]; 0.29 (inactive) in assay [3]; 0.0191 (inactive) in [4]; -0.188 (inactive) in [5]; 0.269 (inactive) in [6]; 0.225 in assay [7]. Also, the z-score in assay [8] was 0.849 (inactive); in assay [9], -0.311 (inactive); in assay [10], -0.281; in [11] it was 0.373; in assay [12], 0.232; in assay [13], -0.121. Also, the z-score in assay [14] is -0.0735; in assay [15] it was -0.33; in assay [16], -0.312; in [17] it was -0.41 (inactive); in [18], 0.155; in assay [19], 1.11. Also, the z-score in assay [20] was 0.268 (inactive). Further, the composite z-score in [2] is -0.142.

Consider `Cc1ccc(S(=O)(=O)N[C@H]2COC(=O)CC=C[C@@H](C)COC(=O)CC=C[C@@H]2C)cc1`, for which the z-score is 0.142 (inactive) in assay [1]; 0.866 (inactive) in assay [3]; -0.162 (inactive) in assay [4]; -0.424 (inactive) in assay [5]; -0.014 (inactive) in assay [6]; -0.41 in [7]. The z-score in [8] was 0.225 (inactive); in [9], 0.684 (inactive); in assay [10], 0.238; in [11] it was 0.409; in assay [12], -0.203; in [13], 0.0995. Further, the z-score in assay [14] is 0.0438; in assay [15], 0.219; in assay [16], 0.247; in assay [17], -0.393 (inactive); in [18], -0.0798; in assay [19], -0.197. Also, the z-score in assay [20] was 0.258 (inactive). Moreover, in assay [2], the composite z-score was -0.296.

As for `C#CCCCON=C1[C@H]2CCn3c(=O)n(C)c(=O)n3[C@H]2[C@H](O)[C@@H]2O[C@H]12`, the z-score in [1] is 0.117 (inactive); in assay [3], -0.611 (inactive); in assay [4], 0.147 (inactive); in assay [5], -0.354 (inactive); in [6], 0.0334 (inactive); in assay [7] it was -0.0228. For the same compound, the z-score is -0.0249 (inactive) in assay [8]; -0.124 (inactive) in assay [9]; 0.71 in assay [10]; 0.0083 in [11]; -0.421 in assay [12]; 0.716 in [13]. In addition, the z-score was -0.85 in [14]; -0.801 in assay [15]; 0.398 in [16]; 0.206 (inactive) in assay [17]; -0.253 in [18]; 0.00711 in [19]. The z-score in [20] is -0.576 (inactive). The composite z-score in [2] is 0.126.

For `COCOc1ccc(Br)cc1C(=O)[C@@H]1O[C@H]1c1cccc(OC)c1`, the z-score in assay [1] was 0.467 (inactive); in assay [3], 5.75 (inactive); in assay [4] it was 1.12 (inactive); in [5], -0.23 (inactive); in assay [6], 0.248 (inactive); in assay [7], -0.291. In addition, the z-score is 1 (inactive) in assay [8]; -0.575 (inactive) in [9]; -1.92 in assay [10]; 0.131 in assay [11]; 0.314 in assay [12]; -0.418 in [13]. In addition, the z-score was -2.86 in assay [14]; -1.51 in [15]; -1.39 in assay [16]; -0.276 (inactive) in [17]; -0.724 in assay [18]; -0.261 in assay [19]. Further, the z-score in assay [20] was -0.486 (inactive). Also, the composite z-score in assay [2] was -0.0662.

Turning to `CCOC(=O)NN=C1C[C@@H](O)[C@@H](O)[C@@H]2[C@@H]3C(=O)N([C@@H](C)c4ccccc4)C(=O)[C@@H]3CC[C@H]12`, the z-score in assay [1] is 0.0575 (inactive); in assay [3] it was 0.65 (inactive); in [4], 0.452 (inactive); in assay [5] it was -0.011 (inactive); in [6], 0.378 (inactive); in assay [7], -0.34. The z-score in assay [8] is 1.35 (inactive); in assay [9], 0.67 (inactive); in assay [10] it was -0.657; in [11], -0.0339; in assay [12], -0.584; in assay [13], -0.102. Also, the z-score was 0.136 in [14]; -0.177 in [15]; -0.39 in assay [16]; 0.29 (inactive) in assay [17]; 0.104 in assay [18]; -0.476 in [19]. Moreover, the z-score in assay [20] is -0.193 (inactive). In [2], this compound came in with a composite z-score of 0.119.

Consider `COc1ccc(O[C@H]2C=C[C@@H](c3ccccc3)O[C@@H]2COC(=O)CCC(C)=NOC(C)CN2CCCc3nc(C)c(C)cc32)cc1` (stereo not given in full), for which the z-score in assay [1] is -0.343 (inactive); in [3], 8.59 (active); in [4], 0.812 (inactive); in assay [5] it was 0.54 (inactive); in assay [6], 0.563 (inactive); in assay [7], -0.314. For the same compound, the z-score in assay [8] was -2.38 (inactive); in assay [9], -0.643 (inactive); in [10], -1.35; in [11], 1.12; in assay [12], 0.0929; in [13], 0.919. For the same compound, the z-score in assay [14] was -1.2; in assay [15] it was -0.63; in assay [16], 1.54; in assay [17], -0.0369 (inactive); in assay [18] it was -0.455; in assay [19], -1.18. The z-score in assay [20] is 1.21 (inactive). This compound also registered a composite z-score in assay [2] of 0.0004.
